Data published in ChEMBL document CHEMBL1961873, “Compounds: GSK PKIS; Assays: Nanosyn kinase panel” (2012).

Target: Serine/threonine-protein kinase Chk2 (Homo sapiens) (UniProt O96017);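 also: reported value is the mean inhibition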
Conditions: at 1 µM

Serine/threonine-protein kinase Chk2 (Homo sapiens), sequence (O96017 whole entry): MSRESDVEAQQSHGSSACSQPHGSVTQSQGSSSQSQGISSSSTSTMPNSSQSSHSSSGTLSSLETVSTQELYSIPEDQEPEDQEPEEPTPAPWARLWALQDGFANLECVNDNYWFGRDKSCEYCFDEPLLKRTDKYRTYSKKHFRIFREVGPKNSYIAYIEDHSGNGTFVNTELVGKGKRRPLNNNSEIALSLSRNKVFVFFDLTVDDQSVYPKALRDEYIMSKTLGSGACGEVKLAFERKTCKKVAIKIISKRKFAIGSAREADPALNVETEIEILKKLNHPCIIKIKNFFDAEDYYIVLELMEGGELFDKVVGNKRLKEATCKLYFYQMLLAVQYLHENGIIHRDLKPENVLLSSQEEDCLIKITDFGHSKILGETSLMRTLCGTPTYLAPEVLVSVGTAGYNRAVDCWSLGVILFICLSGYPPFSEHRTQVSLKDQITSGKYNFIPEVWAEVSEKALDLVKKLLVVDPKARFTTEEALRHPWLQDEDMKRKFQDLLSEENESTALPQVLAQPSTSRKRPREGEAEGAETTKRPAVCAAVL

Point of comparison: `COc1ccc2cc(-c3c(-c4ccncc4)nc(-c4ccc(S(C)(=O)=O)cc4C)n3C)ccc2c1`, inhibition -0.36%. Against it:
- COc1cc(N2CCN(C(C)C)CC2)ccc1Nc1nc(Nc2ccc(F)cc2C(=O)NC[C@@H](O)CO)c2cc[nH]c2n1 — higher, 52.4%
- CS(=O)(=O)CCNCc1cc(-c2cc3c(Nc4ccc(OCc5cccc(F)c5)c(Cl)c4)ncnc3s2)cs1 — higher, 11.2%
- O=C(Nc1n[nH]c2cc(-c3ccccc3)ccc12)C1CC1 — higher, 3.79%
- CNC(=O)c1cncc(/C=C/c2c(C)cccc2C)c1 — higher, -0.03%
- NC(=O)Cc1ccccc1Oc1nccc(-c2c(-c3ccc(F)cc3)ncn2C2CCNCC2)n1 — higher, 6.05%
- COc1ccc2cc(-c3c(-c4ccncc4)nc(-c4ccc([S+](C)[O-])cc4C)n3C)ccc2c1 (configuration not stated) — lower, -5.67%
- COc1cc2ncn(-c3cc(OCc4ccccc4C(F)(F)F)c(C(C)=O)s3)c2cc1OC — higher, 1.9%
- NC(=O)c1cc(-c2ccncc2)cc(-c2ccccc2)c1N — higher, -0.01%
- CN(C)c1ccc2c(c1)/C(=C/Nc1ccc(S(N)(=O)=O)cc1)C(=O)N2 — higher, 10.6%
- CCC(=O)Nc1ccc(C)c(-c2ccc(C(=O)NCC3CC3)cc2)c1 — higher, 5.57%
- Fc1ccc(-c2c(-c3ccncc3)nc3n2CCS3)cc1 — higher, 0.52%
- CN1CCN(CCCNc2nc3ccc(Oc4ccc(NC(=O)Nc5cc(C(F)(F)F)ccc5F)cc4)cc3[nH]2)CC1 — higher, 0.77%
- c1ccc(-c2n[nH]cc2-c2ccnc(-c3ccc(OCCN4CCOCC4)cc3)c2)nc1 — higher, 2.24%
- Fc1ccc(-c2nc3n(c2-c2ccncc2)CCS3)cc1 — higher, 3.47%
- Fc1ccc(-c2ncn(CCCN3CCOCC3)c2-c2ccncc2)cc1 — lower, -1.12%
- O=C(Nc1ccc(Oc2ccc3[nH]c(NC(=O)c4ccccc4)nc3c2)cc1)Nc1cc(C(F)(F)F)ccc1F — higher, 3.89%
- Cc1nnc(-c2ccc(C)c(-c3ccc(C(=O)NCc4ccc(Cl)cc4)cc3)c2)o1 — higher, 1.86%

Target: Death-associated protein kinase 1 (Homo sapiens) (UniProt P53355);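 also: reported figure is the mean inhibition of DAPK1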
Conditions: at 0.1 µM

Death-associated protein kinase 1 (Homo sapiens), sequence (P53355 whole entry, looked up): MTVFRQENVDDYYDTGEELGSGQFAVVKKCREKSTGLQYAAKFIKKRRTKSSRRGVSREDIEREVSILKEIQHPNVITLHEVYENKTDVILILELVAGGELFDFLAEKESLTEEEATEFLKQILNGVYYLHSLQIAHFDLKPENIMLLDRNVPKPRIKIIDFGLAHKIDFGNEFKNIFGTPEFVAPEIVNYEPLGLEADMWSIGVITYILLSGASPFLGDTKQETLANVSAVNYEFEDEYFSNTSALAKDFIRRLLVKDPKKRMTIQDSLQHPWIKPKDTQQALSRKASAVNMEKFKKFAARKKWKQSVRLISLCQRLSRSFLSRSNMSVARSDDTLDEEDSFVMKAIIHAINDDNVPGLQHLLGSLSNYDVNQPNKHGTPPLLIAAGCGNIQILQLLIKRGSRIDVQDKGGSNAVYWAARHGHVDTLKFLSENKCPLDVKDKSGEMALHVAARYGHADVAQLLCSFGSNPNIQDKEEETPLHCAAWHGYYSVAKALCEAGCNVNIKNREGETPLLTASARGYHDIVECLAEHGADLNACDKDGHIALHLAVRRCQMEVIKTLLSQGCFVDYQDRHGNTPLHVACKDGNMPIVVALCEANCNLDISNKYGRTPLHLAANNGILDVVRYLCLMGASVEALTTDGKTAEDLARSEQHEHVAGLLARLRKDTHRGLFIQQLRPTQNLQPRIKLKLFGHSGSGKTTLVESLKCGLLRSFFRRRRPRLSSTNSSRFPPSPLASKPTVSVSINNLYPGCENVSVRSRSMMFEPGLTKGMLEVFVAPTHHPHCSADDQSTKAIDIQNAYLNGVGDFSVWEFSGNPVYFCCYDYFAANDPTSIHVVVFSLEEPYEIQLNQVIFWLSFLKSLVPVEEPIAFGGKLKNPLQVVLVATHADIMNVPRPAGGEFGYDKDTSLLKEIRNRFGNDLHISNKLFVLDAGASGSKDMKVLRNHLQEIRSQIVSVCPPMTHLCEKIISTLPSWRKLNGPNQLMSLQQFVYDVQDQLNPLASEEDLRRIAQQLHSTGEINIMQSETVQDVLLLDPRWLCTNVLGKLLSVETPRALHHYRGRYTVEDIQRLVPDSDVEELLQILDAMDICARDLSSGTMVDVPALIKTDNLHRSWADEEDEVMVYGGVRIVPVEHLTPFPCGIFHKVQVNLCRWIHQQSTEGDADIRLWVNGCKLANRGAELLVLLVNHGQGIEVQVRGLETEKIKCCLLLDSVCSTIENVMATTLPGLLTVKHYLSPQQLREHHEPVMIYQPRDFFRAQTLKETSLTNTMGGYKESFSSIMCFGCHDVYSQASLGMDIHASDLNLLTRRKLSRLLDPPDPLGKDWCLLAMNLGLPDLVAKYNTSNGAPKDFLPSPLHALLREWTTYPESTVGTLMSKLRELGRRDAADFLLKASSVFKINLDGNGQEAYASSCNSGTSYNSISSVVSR

Point of comparison: `Fc1ccc(-c2c(-c3ccncc3)nc3n2CCS3)cc1`, inhibition -0.64%. Against it:
- COc1cc2ncn(-c3cc(OCCc4ccccc4)c(C(N)=O)s3)c2cc1OC — higher, 2.25%
- NS(=O)(=O)c1ccc(N/N=C2\C(=O)Nc3ccc(C(=O)NCCCn4ccnc4)cc32)cc1 — higher, 11.1%
- C/C(Nc1ccc(S(N)(=O)=O)cc1)=C1/C(=O)Nc2ccccc21 — higher, 1.47%
- O=C1Nc2ccc(I)cc2C1=Cc1cc(Br)c(O)c(Br)c1 — higher, 1.46%
- CN(c1ccc(NC(=O)Nc2c(Cl)cccc2Cl)cc1)c1ccnc(Nc2cccc(CS(C)(=O)=O)c2)n1 — higher, 4.55%
- CN(C)CCOc1ccc(-c2cc(-c3ccc4c(c3)CCC4=NO)c(-c3ccncc3)o2)cc1 — lower, -1.01%
- Cc1ccc(C(=O)NC2CCC2)cc1-c1ccc(C(=O)NCC2CC2)cc1 — higher, 2.9%
- COc1ccc(-c2ccc3c(NC(=O)C4CC4)n[nH]c3n2)cc1 — higher, 2.58%
- COc1ccc2ncn(-c3cc(O[C@H](C)c4ccccc4Cl)c(C(N)=O)s3)c2c1 — higher, 3.77%
- NS(=O)(=O)c1ccc(Nc2cc(-c3ccc(O)c(F)c3)n[nH]2)cc1 — lower, -2.1%
- COc1ccc(C2=C(N3CCc4ccccc43)C(=O)NC2=O)cc1 — higher, 3.58%
- COc1cc2ncn(-c3cc(OCc4cccs4)c(C(N)=O)s3)c2cc1OC — higher, 0.06%
- O=C(Nc1n[nH]c2nc(-c3ccc(O)cc3)c(Br)cc12)C1CC1 — higher, 5.9%
- COc1cc(Nc2ncc3c(C)nc(-c4cccc(Oc5ccccc5)c4)n3n2)cc(OC)c1OC — higher, 8.86%
- COc1cccc(/C=N/Nc2ncnc3c2cnn3-c2cccc(OC)c2)c1 — higher, -0.06%
- COc1cc(Nc2ncc(-c3ccccc3)o2)cc(OC)c1OC — higher, 1.78%
- COc1cc(N2CCN(C(C)C)CC2)ccc1Nc1nc(Nc2ccc(F)cc2C(=O)NC[C@@H](O)CO)c2cc[nH]c2n1 — higher, 9.94%
- CS(=O)(=O)CCNCc1cc(-c2cc3c(Nc4ccc(OCc5cccc(F)c5)c(Cl)c4)ncnc3s2)cs1 — higher, 2.74%
- O=C(Nc1n[nH]c2cc(-c3ccccc3)ccc12)C1CC1 — higher, 5.91%
- CNC(=O)c1cncc(/C=C/c2c(C)cccc2C)c1 — higher, 0.17%
- NC(=O)Cc1ccccc1Oc1nccc(-c2c(-c3ccc(F)cc3)ncn2C2CCNCC2)n1 — higher, 2.51%
- COc1ccc2cc(-c3c(-c4ccncc4)nc(-c4ccc([S+](C)[O-])cc4C)n3C)ccc2c1 (configuration not stated) — lower, -9.46%
- COc1ccc2cc(-c3c(-c4ccncc4)nc(-c4ccc(S(C)(=O)=O)cc4C)n3C)ccc2c1 — lower, -2.52%
- COc1cc2ncn(-c3cc(OCc4ccccc4C(F)(F)F)c(C(C)=O)s3)c2cc1OC — higher, 4.16%
- NC(=O)c1cc(-c2ccncc2)cc(-c2ccccc2)c1N — lower, -2.69%
- CN(C)c1ccc2c(c1)/C(=C/Nc1ccc(S(N)(=O)=O)cc1)C(=O)N2 — higher, 1.57%
- CCC(=O)Nc1ccc(C)c(-c2ccc(C(=O)NCC3CC3)cc2)c1 — higher, -0.61%
- CN1CCN(CCCNc2nc3ccc(Oc4ccc(NC(=O)Nc5cc(C(F)(F)F)ccc5F)cc4)cc3[nH]2)CC1 — higher, -0.32%
- c1ccc(-c2n[nH]cc2-c2ccnc(-c3ccc(OCCN4CCOCC4)cc3)c2)nc1 — higher, 1%
- Fc1ccc(-c2nc3n(c2-c2ccncc2)CCS3)cc1 — higher, 2.36%
- Fc1ccc(-c2ncn(CCCN3CCOCC3)c2-c2ccncc2)cc1 — higher, 0.52%
- O=C(Nc1ccc(Oc2ccc3[nH]c(NC(=O)c4ccccc4)nc3c2)cc1)Nc1cc(C(F)(F)F)ccc1F — higher, 4.99%
- Cc1nnc(-c2ccc(C)c(-c3ccc(C(=O)NCc4ccc(Cl)cc4)cc3)c2)o1 — higher, 2.85%
